Source: PubChem BioAssay (several laboratories)
SKKanGAS inh – S. pyogenes SKKanGAS growth inhibitors in kanamycin, primary screen, streptokinase expression inhibitor project, SKKanGAS strain, BacTiter-Glo luminescence; actives 1.3% (n = 300,000); 6 h; inhibition, % at 7.5 µM;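 active means mean replicate score, as percent of positive control median, at least 50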;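 further: strain carries kanamycin resistance gene driven by streptokinase promoter and grows in 40 µg/ml kanamycin; loss of luminescence reflects streptokinase promoter inhibition or plain growth inhibition; 0% = median of DMSO wells and 100% = positive control at its reference dose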
PP1 inh – PP1-alpha phosphatase inhibitors, primary screen, counter-screen for PP5 inhibitor project, biochemical, fluorescence, OMFP substrate, single point. Serine/threonine-protein phosphatase PP1-alpha catalytic subunit (Homo sapiens), P62136. purified PP1alpha. inhibition, % at 6.7 µM. actives 0.9% (n = 320,000);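 active means inhibition above the mean inhibition of all tested compounds plus 3 SD, computed separately for each screening campaign, cut at about 15% in these data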
CSC inhib – cancer stem cell viability inhibitors, primary screen, luminescence; actives 1.1% (n = 300,000); inhibition, % at 7.5 µM; cancer stem cell-like cells viability; AID 2717, 2010; in the data active means inhibition above about 75%; tested in HMLE shEcad cells
PP5 inh – PP5 phosphatase inhibitors, primary screen, biochemical, fluorescence. Serine/threonine-protein phosphatase 5 (Homo sapiens), P53041. purified PP5c, OMFP substrate fluorescence. inhibition, % at 6.7 µM. actives 0.18% (n = 320,000);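 active means inhibition above the campaign's mean inhibition across all tested compounds plus 3 SD, cut at about 9.5% in these data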;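 further: 0% = DMSO only and 100% = 100 µM cantharidin control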
Target sequence (P53041 whole entry, looked up): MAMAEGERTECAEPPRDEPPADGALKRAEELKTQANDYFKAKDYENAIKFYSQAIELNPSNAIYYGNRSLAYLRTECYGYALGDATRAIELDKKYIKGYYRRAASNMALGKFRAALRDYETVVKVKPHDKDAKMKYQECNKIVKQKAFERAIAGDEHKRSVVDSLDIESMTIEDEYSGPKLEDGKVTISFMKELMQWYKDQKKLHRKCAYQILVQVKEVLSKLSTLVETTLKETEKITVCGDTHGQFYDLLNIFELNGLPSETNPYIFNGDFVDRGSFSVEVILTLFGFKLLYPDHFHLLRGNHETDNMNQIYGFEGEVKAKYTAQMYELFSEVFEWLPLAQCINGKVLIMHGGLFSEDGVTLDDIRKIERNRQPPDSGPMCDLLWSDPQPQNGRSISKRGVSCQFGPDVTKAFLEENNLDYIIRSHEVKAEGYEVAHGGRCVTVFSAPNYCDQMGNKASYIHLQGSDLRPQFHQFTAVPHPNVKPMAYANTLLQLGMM
Beta apoptosis – inhibitors of cytokine-induced beta cell apoptosis, primary screen, luminescence. protection from apoptosis, % (test concentration not listed). AID 435005, 2010. actives 0.8% (n = 300,000). INS-1E cytokine-induced death, ATP luminescence, 48 h; percent of positive-control rescue, neutral wells zero;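 active means Every replicate reaches about 75%, or at least half do and their mean reaches it too, limit read from the data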;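 further: 0% = cytokine-treated negative control wells and 100% = positive control rescue; higher means more ATP so stronger rescue from cytokine killing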
PP1 inh confirm – PP1 phosphatase inhibitors, confirmation, biochemical, fluorescence, OMFP substrate, triplicate; shares compounds with PP1 inh; purified PP1alpha; inhibition, % at 6.7 µM; actives 52% (n = 1,900); AID 2358, 2010;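 active means mean PP1 inhibition above a set limit taken from the earlier primary screen, cut at about 15% in these data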
PP5 inh counter – PP5 phosphatase inhibition by PP1 hits, confirmation, counter-screen for PP1 inhibitor project, biochemical, fluorescence, triplicate; actives 4% (n = 1,900); purified PP5c, OMFP fluorescence; inhibition, % at 6.7 µM; shares compounds with PP1 inh;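 active means mean PP5 inhibition over triplicate wells above about 9.5% taken from the earlier PP1 screen, limit read from the data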
Numbers without * were called inactive; nt = no result given. Sampled rows, rich in hits. Any-hit rate of the full collection: about 3.1%.

SMILES	SKKanGAS inh	PP1 inh	CSC inhib	PP5 inh	Beta apoptosis	PP1 inh confirm	PP5 inh counter
CCOC(=O)Cc1csc(NC(=O)c2sc3nc4cc(C)ccc4cc3c2N)n1	33.0	27.9*	-14.7	1.1	nt	33.5*	-1.5
Cc1[nH]c2nc3ccccc3n2c(=O)c1CCC(C)C	1.2	-4.5	-9.5	0.3	nt	nt	nt
CN(C)C1=NCCN1CCc1cccc(F)c1	-2.2	-7.4	-10.2	-0.8	-5.9	nt	nt
CCCOc1cccc(-c2nn(-c3ccccc3)cc2/C=C(\C#N)C(=O)NCCCn2ccnc2)c1	20.9	13.7	8.1	4.0	-4.0	nt	nt
O=C(NC1CCCCCC1)C(=S)NC1CCCCC1	-0.1	-1.6	-3.1	-1.1	0.4	nt	nt
O=[N+]([O-])c1ccc(CCNc2cccc3ccccc23)c([N+](=O)[O-])c1	-0.7	25.1*	-9.9	1.3	13.3	24.1*	-2.2
O=C(O)c1cc(-c2ccc(Cl)c(Cl)c2)n(-c2ccccc2)n1	-10.0	57.7*	-4.3	0.5	-7.0	51.9*	-4.9
CCCCN(C)C(=O)c1nc2ccccn2c1CN1CCN(c2ccccn2)CC1	-2.3	-3.2	-11.1	0.7	0.6	nt	nt
Cc1c(C(=O)OCC(=O)Nc2ccccc2OC(F)F)cccc1[N+](=O)[O-]	-0.8	22.9*	4.6	2.0	-6.9	0.0	-1.6
CCOCCCNCC(=O)NCC1CCCCC1	-16.0	-0.8	-16.7	0.6	3.2	nt	nt
O=C(CSc1ccc(-c2ccco2)nn1)c1ccc(F)cc1	-1.4	3.2	nt	-0.6	-3.8	nt	nt
O=C(O)c1ccccc1-c1nc2cc(Cl)ccc2c(=O)n1O	-9.1	22.4*	4.7	7.3	-2.8	24.4*	0.1
O=c1cc(-c2ccc([N+](=O)[O-])cc2)nc2cc(-c3ccc(F)cc3)[nH]n12	67.5*	35.3*	-7.7	-0.1	4.0	34.3*	1.2
COc1cccc(/C=N/Nc2cc(N3CCOCC3)ncn2)c1O	98.9*	24.9*	66.3	3.8	88.4*	20.3*	-4.5
N#Cc1ccc2[nH]cc(CCO)c2c1	-0.6	0.8	-5.9	1.3	3.2	nt	nt
N#Cc1cccc(NC(=O)CNc2cccc(S(=O)(=O)N3CCCC3)c2)c1	-10.7	21.0*	11.9	0.8	-4.5	-5.1	-3.6
Cc1cccc(C)c1NC(=O)CSc1nnc(-c2cccnc2)o1	-4.2	-1.5	-16.2	2.5	-4.6	nt	nt
CC1CCCC(C)N1C(=O)COC(=O)c1cccnc1Cl (stereo not given)	nt	nt	-11.2	nt	-3.8	nt	nt
O=C(O)C1=CC[C@@H](c2ccc(Cl)cc2)N(S(=O)(=O)c2ccc(Cl)cc2)[C@H]1c1cccc(Cl)c1	nt	23.1*	13.0	-2.9	1.9	12.5	-3.6
Cc1cccc(-c2cc3nc(-c4ccccc4)cc(=O)n3[nH]2)c1	16.5	22.7*	59.4	0.1	9.2	21.3*	2.8
COc1cc(NC(=O)CSc2nc(C3CC3)nc3ccccc23)cc(OC)c1	-4.1	19.3*	-10.9	1.4	-8.6	18.1*	-3.5
